# TIM10 inh: inhibits growth of TIM10 yeast strain; S. cerevisiae TIM10 strain growth, BacTiter-Glo luminescence, 24 h; hit rate 1.4% among 330,000; inhibition, % at 10 µM;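 active = inhibition of 40% or more at the single tested concentration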;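 also: wild-type TIM10 isogenic control strain grown at permissive 25 °C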
# NALP3 yeast inh: inhibitors of NALP3 inflammasome in yeast; Yeast reconstituted NLRP3/ASC/caspase-1, beta-gal luminescence, 24 h; inhibition, % at 10 µM; hit rate 0.39% among 330,000;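 active = inhibition of 50% or more; inactive = inhibition below 50%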;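 also: plate controls were induced DMSO wells for no effect and uninduced yeast grown without galactose for full effect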
# tim10-1 inh: inhibits growth of tim10-1 mutant yeast; inhibition, % at 20 µM; hit rate 2.2% among 330,000; S. cerevisiae tim10-1 ts strain growth, BacTiter-Glo, 24 h; AID 463190;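 active = inhibition of at least 40%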;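 also: mutant grown at 25 °C; 0% = DMSO wells with yeast and 100% = wells holding no yeast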
# tim23-1 inh: tim23-1 yeast growth inhibition | inhibition, % at 20 µM | AID 463212 | S. cerevisiae tim23-1 growth, BacTiter-Glo luminescence, 24 h | hit rate 1.3% among 330,000;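 active = growth inhibition of the mutant yeast at or above 50%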;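 also: temperature-sensitive mutant grown at 25 °C; plate controls were DMSO-treated mutant yeast for no effect and medium wells lacking yeast for full effect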
# NALP1 yeast inh: inhibitors of NALP1 inflammasome in yeast; S. cerevisiae NALP1/ASC/caspase-1 growth, X-gal OD620, 72 h; inhibition, % at 10 µM; hit rate 0.61% among 280,000; AID 2071; in the data active = inhibition mostly above about 24%, no sharp cut-off; inactive = mostly below about 32%
# V-ATPase pHluor: yeast V-ATPase proton transport regulation by pHLuorin. hit rate 0.37% among 350,000. response, % at 10 µM. S. cerevisiae, pHLuorin cytosolic pH fluorescence. AID 504577; in the data active = response mostly above about 7.3%, no sharp cut-off; inactive = mostly below about 5.4%; also: actives read high
# tim10-1 conf: confirmation of tim10-1 mutant yeast growth inhibitors; shares compounds with tim10-1 inh; S. cerevisiae tim10-1 ts strain growth, BacTiter-Glo, 24 h; inhibition, % at 20 µM; hit rate 56% among 7,400; AID 463213;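 active = inhibition of yeast growth at or above a set limit in either of two repeat tests at 20 µM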;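 also: tim10-1 mutant grown at permissive 25 °C to find synthetic lethal compounds; 0% = DMSO yeast wells and 100% = medium wells without yeast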
# An asterisk follows results filed as active; nt = no result given. Only some compounds are listed: those with a hit (about 4.2% of all), similar ones and a draw of the others.
SMILES,TIM10 inh,NALP3 yeast inh,tim10-1 inh,tim23-1 inh,NALP1 yeast inh,V-ATPase pHluor,tim10-1 conf
CC(C)(C)c1ccc(/C=C/C(=O)c2ccc(NC3=NCCCS3)cc2)cc1,26,8,43*,35,47,0,35*
CCN(CC)C(c1ccc(C)cc1)c1nnnn1C1CCCCC1 (centres undefined),36,26,44*,47,36,-3,29
Cn1c(CS(=O)Cc2c(Cl)cccc2Cl)nnc1SCc1ccc(Cl)cc1 (centres undefined),30,-6,20,37,32,-2,nt
COc1ccc(C(O)(C2CCCCC2)C(CN2CCOCC2)c2ccccc2)cc1 (centres undefined),19,5,36,34,6,2,nt
O=c1[nH]c(NNC(=S)NCc2ccccc2)nc2c1C1(CCCCC1)Cc1ccccc1-2,32,4,43*,21,-6,-1,30
Cc1cc(OCCN2CCN(S(=O)(=O)c3ccccc3F)CC2)ccc1C(C)C,20,19,43*,26,nt,-1,26
CCc1ccc(NC(=O)C(=O)NCc2ccccn2)cc1,-2,8,4,14,4,-3,nt
COc1ccc(C(=O)c2cc3c(cc2[N+](=O)[O-])OCCO3)cc1,-11,7,21,19,0,2,nt
O=c1nc2n(c3cccc(Cl)c13)CCCCC2,11,10,8,3,5,-2,nt
O=C(Nc1ccccn1)c1csc2c1CCCC2,21,20,44*,14,5,-3,17
COc1cccc(C(=O)O/N=C(\N)c2ccccn2)c1,29,26,40*,33,14,-1,46*
Cc1ccc(-c2nc(-c3ccccn3)no2)cc1Cl,24,16,40*,44,7,-1,15
Cc1ccc(C)c(OCC(=O)NC2CCCCCC2)c1,3,20,18,30,10,-2,nt
O=C(CN1CCCCC1)NNc1nc(-c2ccccc2)c2cc(Cl)ccc2n1,17,30,27,21,6,0,nt
Cc1cccn2c(=O)c3cc(C(=O)NC4CCCCC4)c(=N)n(Cc4ccc(F)cc4)c3nc12,5,7,42*,21,18,4,-9
COc1ccc(-c2cc(C(=O)N3CCN(Cc4ccccc4)CC3)no2)cc1OC,28,21,35,44,10,0,nt
CN(C)CCN(Cc1ccccc1)S(=O)(=O)c1ccc2c(c1)n(C)c(=O)c(=O)n2C,5,7,0,8,nt,-3,nt
Cc1ccc(-n2cc(-c3ccc([N+](=O)[O-])cc3)[nH]c2=S)c(C)c1,40,4,46*,44,-16,-1,35*
COc1cc(NC(=O)c2cccnc2)ccc1-c1cc2ccccc2oc1=O,-9,14,-2,6,16,nt,nt
CCOC(=O)C1CCCN(C2=NC(=O)/C(=C/c3ccc(O)c(OCC)c3)S2)C1 (centres undefined),28,8,46*,40,3,-1,26
c1ccc(Oc2nc(Oc3ccccc3)nc(N3CCOCC3)n2)cc1,6,14,40,27,9,0,nt
COc1cccc(/C=C/C(=O)c2ccc(NC3=NCCCS3)cc2)c1,38,0,43*,39,-11,-1,37*
N#C/C(=C\c1ccccn1)c1ccccn1,29,23,35,38,10,6,nt
COc1cccc(NC(=O)CSc2nc3ccccc3cc2Cc2ccccc2)c1,9,13,15,0,2,-1,nt
CCOc1ccccc1NC(=O)c1cc(CC(C)C)oc1C,27,-16,20,13,36,0,nt
SMILES,TIM10 inh,NALP3 yeast inh,tim10-1 inh,tim23-1 inh,NALP1 yeast inh,V-ATPase pHluor,tim10-1 conf
Cn1c(=NC(=O)CS(=O)(=O)c2ccccc2)sc2ccccc21,-6,9,7,6,nt,3,nt
CC(=O)c1ccc(NS(=O)(=O)c2ccc3c(c2)N(C(C)=O)CCO3)cc1,0,7,-10,2,15,-1,nt
CC/C(=N\NC(=O)Nc1ccccc1)c1ccccc1,12,28,15,15,13,-3,nt
O=C(Cc1ccc(Cl)cc1)NCCS(=O)c1ccc(Cl)cc1 (centres undefined),-4,18,-16,-4,0,-2,nt
O=C(c1ccccc1Br)N1CCN(c2ccccc2)CC1,1,3,86*,27,0,4,15
O=C(CCc1nnc(-c2ccc3c(c2)OCO3)o1)NC(c1ccccn1)C(F)(F)F (centres undefined),0,-5,17,10,7,-3,nt
COc1ccc(C(=O)Nc2ccccc2N2CCOCC2)cc1Br,-9,27,40*,16,nt,-1,12
Cc1oc(C(C)(C)C)cc1C(=O)NC1CCN(Cc2ccccc2)CC1,-5,14,-28,6,1,-1,nt
Cc1ccc(-n2c(SCC(=O)O)nc3sc4c(c3c2=O)CC(C)(C)SC4)cc1,nt,nt,nt,nt,nt,6,nt
Cc1ccccc1Nc1nc(N)nc(CSc2nc3ccccc3s2)n1,16,19,-3,19,38,-2,nt
N#Cc1nc(COc2ccc(Cl)cc2Cl)oc1N1CCOCC1,32,19,41*,30,4,-3,25
CC(C)(C)c1nn(-c2ccccc2)c2nc(Cl)c(C=O)cc12,10,3,13,27,2,3,nt
COc1ccc(CN(Cc2cccn2C)S(=O)(=O)c2cccc(C(F)(F)F)c2)cc1,15,19,9,17,nt,0,nt
Brc1ccc(/C=N/Nc2ccc3ccccc3n2)cc1,16,19,48*,35,18,1,14
O=C1/C(=C\c2ccc([N+](=O)[O-])cc2)CCc2ccccc21,37,21,47*,42,33,-2,36*
CCCc1ccc(-c2c(C)sc(N)c2C#N)cc1,35,18,68*,32,46,-1,49*
CC/C(=N\Nc1ccccc1[N+](=O)[O-])c1ccc(O)cc1,40,41,57*,38,-1,2,39*
COc1ccc(C(=O)c2sc3nc(-c4ccccc4)ccc3c2N)cc1,5,14,45*,20,40,0,19
C/C(=N/NC(=O)c1cc2ccccc2cc1O)C1C(=O)c2ccccc2C1=O,20,13,47*,27,-5,-2,32*
COc1ccc(-c2c(-c3cc(OC)cc(OC)c3)n(C)c3ccc(-c4ccc(OC)c(F)c4)cc23)cc1,4,-3,0,-11,nt,2,nt
CC(=O)c1ccc(OCc2cc(C(=O)N3CCC(c4ccncc4)CC3)no2)cc1,5,17,44*,1,9,-1,-39
C[C@H](CO)N1C[C@H](C)[C@@H](CN(C)Cc2ccccc2)Oc2ccc(NC(=O)Cn3cnnn3)cc2C1=O,4,3,5,1,nt,0,nt
Nc1ccc(-c2nc3ccccc3[nH]2)cc1,9,-1,-29,-19,nt,0,nt
Cc1ccc(S(=O)(=O)NCc2ccc(C(=O)N3CCc4ccccc4C3)cc2)cc1,28,11,47*,38,13,-2,28
